Experiments:
Assay in all cases: PBM binding z-score (relative to random genomic background probes); higher = stronger binding; sequences stand for … in GC…GCGATTGACAGCGTAGAATGAAGG
[1] = tested on: FXR:RXRa (NR concentration 270 nM, RXRa partner concentration 90 nM)
Procedure, shortened: (§1)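 Custom Agilent 4×180K protein-binding microarrays carried double-stranded probes, each with a 34-nt variable region. These regions held direct-repeat seeds, single-nucleotide variants, half-site ablations and random human genomic background sequences. Ligand-free nuclear receptor dimers were incubated on the arrays for 1 h, antibodies against each partner (one per run) detected binding, and scanned fluorescence was regression-normalized. Binding z-scores take the random background probes as reference.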

[2] = tested on: LXRa:RXRa (NR concentration 270 nM, RXRa partner concentration 90 nM)
Procedure, shortened: as §1

[3] = tested on: LXRa homodimer (NR concentration 270 nM)
Procedure, shortened: as §1

[4] = tested on: LXRb:RXRa (NR concentration 270 nM, RXRa partner concentration 90 nM)
Procedure, shortened: as §1

[5] = tested on: LXRb homodimer (NR concentration 270 nM)
Procedure, shortened: as §1

[6] = tested on: PPARa:RXRa (NR concentration 270 nM, RXRa partner concentration 90 nM)
Procedure, shortened: as §1

[7] = tested on: PPARg:RXRa (NR concentration 180 nM, RXRa partner concentration 90 nM)
Procedure, shortened: as §1

[8] = tested on: PPARg:RXRa 270nM:90nM, anti-RXR (NR concentration 270 nM, RXRa partner concentration 90 nM)
Procedure, shortened: as §1

[9] = tested on: PPARg:RXRa 30nM:10nM, anti-RXR (NR concentration 30 nM, RXRa partner concentration 10 nM)
Procedure, shortened: as §1

[10] = tested on: PPARg:RXRa 90nM:30nM, anti-RXR (NR concentration 90 nM, RXRa partner concentration 30 nM)
Procedure, shortened: as §1

Sequence | PBM binding z-score [1] | PBM binding z-score [2] | PBM binding z-score [3] | PBM binding z-score [4] | PBM binding z-score [5] | PBM binding z-score [6] | PBM binding z-score [7] | PBM binding z-score [8] | PBM binding z-score [9] | PBM binding z-score [10]
TCGAGTAGGTTAGGGGCATTCGGAATGGCGTCGA | 0.123 | 0.347 | -0.32 | 0.736 | -0.712 | 1.06 | 0.477 | 2.22 | 1.15 | 1.51
TCGAGTAGGTTAGGAGCATTCAGAATGGCGTCGA | -0.126 | -0.0909 | -0.756 | -0.438 | -1.39 | 0.24 | 0.0725 | 0.668 | 0.928 | 0.741
CCGACTGGGGCAAGATTACCATAACGCACAGCCA | -0.454 | -0.432 | -0.473 | -0.425 | -1.17 | -0.0466 | 1.17 | 0.422 | -0.715 | -0.513
CCTACTGGGCCATTCAGAGATCATTGATCATATG | -0.238 | -0.231 | -0.224 | -0.409 | -0.653 | 0.219 | 0.557 | 0.204 | -0.621 | -0.372
TCGAGTCGGTTAGGGGCATTCAGAATGGCGTCGA | 0.0826 | -0.161 | -0.614 | 0.203 | -0.666 | 0.491 | -0.446 | 0.528 | 0.725 | 0.702
ATCGAAAGGTCGAAGGTGGGTATACCCACCCGAA | 4.08 | 3.18 | 0.0928 | 2.34 | 0.437 | 4.28 | 3.74 | 3.99 | 1.28 | 2.77
TCTTGTAGATCACGCAGGTTAAGAAAGCCTGAGT | 0.613 | 0.539 | -0.162 | 0.551 | -0.17 | 1.09 | -0.0924 | 1.37 | 2.72 | 1.89
TCATATAGGTAGATGCTAGGTGAAAGTCCGATCT | 0.567 | 0.862 | 0.165 | 0.357 | -0.423 | 0.819 | 0.568 | 1.87 | 3.53 | 2.7
GCTCGGAGCACAAGGTCAGAGCTTTGTCCGTAGA | 1.22 | 1.42 | -0.454 | 0.993 | -1.38 | 2.34 | 0.273 | 1.03 | -0.387 | 0.2
TAGCCCAGGTCATGCGGGCCAGTATAGTGTCGGC | 4.35 | 3.42 | 0.136 | 1.9 | -0.0451 | 3.8 | 2.55 | 2.55 | 0.267 | 1.35
GCGACTGGGGAATCAGCAGGTTACCATAACTTAA | -0.766 | -0.57 | -0.287 | 0.0771 | -1.25 | 0.0843 | 0.0906 | -0.19 | -0.448 | -0.292
CCTTACGGGTCACTGACAGGTTGTAGCATTTGGA | 5.1 | 3.61 | 0.156 | 3.17 | -0.356 | 4.93 | 4.26 | 4.06 | 0.971 | 2.97
CCGACTGGGTCAGAAAGGTTACCATACCATCCGG | 1.8 | 1.62 | -0.0382 | 1.61 | -0.767 | 3.21 | 3.13 | 3.2 | 0.873 | 2.2
CCTTACGGGTCAAGGTTATAACACGGGTGGTACG | 5.53 | 3.71 | 0.233 | 3.44 | 0.254 | 5.22 | 4.63 | 4.8 | 2.22 | 3.94
TCTTGTATATCAAGCAGGTTAAGAAAGCCTGAGT | 0.234 | 0.335 | 0.0276 | 0.678 | 0.189 | 0.992 | -0.217 | 1.47 | 2.86 | 1.86
GCTTACGGGTCAAAGGTTATAGGATGAATAGAAT | 7.58 | 5.53 | 0.854 | 5.77 | 0.455 | 6.89 | 11.4 | 9.24 | 10 | 10.9
GCTATTAGTTGAAAGGCCAACCGAATGATTCTCG | 0.0459 | 0.417 | 0.216 | 0.305 | -0.435 | 1.3 | 1.43 | 3.21 | 1.27 | 2.6
CCGAGTAGGTTATGGGGCATTCATGCAACGGTGA | 0.225 | 0.548 | -0.0106 | 0.797 | -0.214 | 2.26 | 3.65 | 4.6 | 3.02 | 4.44
TCTCGGAGGACATGAAAGGTCAGAGCTCGACATC | 2.65 | 3.67 | 2.92 | 3.09 | -0.221 | 3.34 | 1 | 2.68 | 2.8 | 2.61
TCTGGTAGATCAAGCAGGTTAAGAAAGCCTGAGT | -0.292 | -0.109 | -0.642 | 0.00998 | -1.25 | 0.171 | -0.556 | 0.81 | 2.17 | 1.5
CGTCCAAGGTCAATGCCAGGTCAGTGAAAGCATT | 7.1 | 5.52 | 3.08 | 4.42 | 1.04 | 5.11 | 4.05 | 4.59 | 1.16 | 3.45
CGAAATAGGTCAGAACAGGACAGTGAAGGATGAT | 2.81 | 2.42 | 0.564 | 1.63 | 0.228 | 3.89 | 4.52 | 4.6 | 2.18 | 3.59
AGAATGAGGTTATTAAGATCGGGGAATTGCGGTC | 1.39 | 1.31 | 0.0422 | 1.14 | 0.139 | 2.39 | 0.982 | 1.43 | 0.253 | 0.888
CGAACTAGGTCGTTGACAGGACAGTGAATAGTAA | 0.598 | 0.178 | -0.251 | 0.171 | -0.626 | 1.98 | 2.2 | 2.02 | 0.441 | 1.44
